Screening data (PubChem BioAssay)
Shown are actives, neighbours in structure and some others; about 15% of the full set was active somewhere.
DT40 TDP1 no CPT – qHTS for Inhibitors of human tyrosyl-DNA phosphodiesterase 1 (TDP1): qHTS in cells in absence of CPT; DT40 Tdp1-/- hTDP1 cells, no CPT, ATP luminescence, 48 h; Potency, µM (series often up to 46.2 µM), inactives show at the top dose activity change, negative = growth inhibition, hits mostly inhibitors; 420,000 tested, 15% active; AID 686978, 2013; further: nearly all actives have a fitted effect of over 55% in size
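Growth of hTDP1-complemented DT40 Tdp1-knockout cells is measured by ATP luminescence after at least 48 hr compound exposure at 37 °C, with DMSO substituting for the 20 nM CPT used in the parallel screen.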
RORgamma inh – qHTS for inhibitors of ROR gamma transcriptional activity; Potency, µM (titrated, usually from 53.6 µM), for inactives: top-dose activity change, negative = inhibition, actives largely listed as inhibitors; Drosophila S2 Gal4-RORgamma UAS-luciferase reporter, 20 h; AID 2551, 2010; 310,000 tested, 5.4% active; further: nearly all actives have a fitted effect of over 60% in size
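A Gal4/UAS one-hybrid system in insect cells: metallothionein-promoter Gal4–ROR gamma fusion plus Photinus luciferase reporter. Copper sulfate 700 uM final, 20 hr ambient incubation, luminescent detection after 10 min with reagent.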
ELG1 DNA repair – qHTS screen for small molecules that inhibit ELG1-dependent DNA repair in human embryonic kidney (HEK293T) cells expressing luciferase-tagged ELG1. 330,000 tested, 2.3% active. Potency, µM (highest dose often 46.1 µM), without a hit: top-dose activity change, negative = inhibition, actives largely listed as inhibitors. HEK293T ELG1-luciferase reporter, luminescence, 16 h; DNA damage induced by 5-fluorouridine; further: nearly all actives have a fitted effect of over 55% in size
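Quantitative HTS, concentration-response format. 2,000 cells/well co-treated with 5-fluorouridine and compound, 16 hr in 5% CO2 at 37 °C; ONE-Glo luminescence read after 30 min.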
12-LOX inh – Primary qHTS assay for inhibitors of human arachidonate 12S-lipoxygenase (ALOX12): Round 2. Polyunsaturated fatty acid lipoxygenase ALOX12 (Homo sapiens), P18054. purified 12hLO, xylenol orange hydroperoxide absorbance. Potency, µM (highest dose often 108 µM), without a hit: at the top dose activity change, negative = inhibition, most hits filed as inhibitors. 580,000 tested, 1.1% active. AID 1671190, 2021
Target sequence (P18054 whole entry, looked up): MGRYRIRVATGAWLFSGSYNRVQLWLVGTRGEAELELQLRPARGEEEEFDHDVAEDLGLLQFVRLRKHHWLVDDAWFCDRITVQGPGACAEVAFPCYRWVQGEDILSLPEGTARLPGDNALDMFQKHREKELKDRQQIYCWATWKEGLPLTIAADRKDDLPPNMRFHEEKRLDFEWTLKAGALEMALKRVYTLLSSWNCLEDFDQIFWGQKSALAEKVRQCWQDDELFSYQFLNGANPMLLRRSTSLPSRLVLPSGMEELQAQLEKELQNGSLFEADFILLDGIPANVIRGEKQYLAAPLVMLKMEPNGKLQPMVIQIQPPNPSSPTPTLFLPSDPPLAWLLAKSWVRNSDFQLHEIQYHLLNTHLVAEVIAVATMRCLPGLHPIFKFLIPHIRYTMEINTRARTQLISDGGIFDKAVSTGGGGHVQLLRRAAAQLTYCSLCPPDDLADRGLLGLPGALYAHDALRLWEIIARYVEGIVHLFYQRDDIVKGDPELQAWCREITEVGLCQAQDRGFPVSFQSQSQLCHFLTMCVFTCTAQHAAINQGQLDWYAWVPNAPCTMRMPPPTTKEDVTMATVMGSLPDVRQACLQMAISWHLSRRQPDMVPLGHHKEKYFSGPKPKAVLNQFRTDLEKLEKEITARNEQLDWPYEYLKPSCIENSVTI
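Purified human 12hLO (150 nM final) in 25 mM Hepes, 0.01% Triton X-100, pH 7.0 was preincubated 15 min at room temperature with compound. Then 40 uM arachidonic acid was added, 30 min. Hydroperoxide was read by Fe-XO absorbance ratio 573/405 nm.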
VP16 counter – VP16 counterscreen qHTS for inhibitors of ROR gamma transcriptional activity. 310,000 tested, 3.5% active. Potency, µM (doses to about 53.6 µM), without a hit: at the top dose activity, negative = inhibition, most hits filed as inhibitors. Drosophila S2 Gal4-VP16 UAS-luciferase, luminescence, 20 h;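 further: Gal4-VP16 expression switched on by copper sulfate through the metallothionein promoter; nearly all actives have a fitted effect of over 50% in size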
DT40 TDP1 CPT – qHTS for Inhibitors of human tyrosyl-DNA phosphodiesterase 1 (TDP1): qHTS in cells in presence of CPT | chicken DT40 Tdp1-/-;hTDP1 cells + 20 nM CPT, ATP luminescence, 48 h | Potency, µM (doses to about 46.2 µM), for the others: at the top dose activity change, negative = growth inhibition, actives largely listed as inhibitors | 420,000 tested, 12% active; further: nearly all actives have a fitted effect of over 55% in size
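Cell growth measured by CellTiter-Glo luminescence after a minimum 48 h, 37 C compound exposure with 20 nM CPT in Tdp1-knockout DT40 cells stably expressing hTDP1, seeded 400/well; qHTS titration format.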
The depositor's hits bear a star; ? = inconclusive; . = not tested or not shown; [ ] = another dose, or the depositor's remark. The call rests on the fitted dose curve; in most records, active means well fitted curve in the direction sought with a large enough effect; inconclusive means small, poorly fitted or top-dose-only effect, or another doubt; inactive means no such curve, though single readings can be large; an effect the other way counts as inactive or inconclusive. On the % scale 0 is the no-effect control and ±100 the full control effect; potency means the concentration at half of the fitted maximal effect.

SMILES	DT40 TDP1 no CPT	RORgamma inh	ELG1 DNA repair	12-LOX inh	VP16 counter	DT40 TDP1 CPT
COc1ccccc1/C=C/c1nc(C#N)c(NCc2ccc(F)cc2)o1	.	.	.	-6%	.	.
CSc1ccccc1OCc1cc(C(=O)N2CCCC(C)C2)no1 (centres undefined)	?	3%	?	-2%	?	-7%
Cc1ccc(Cl)cc1N1CCN(C(=O)C2CCC(=O)N(C3CCCCCC3)C2)CC1 (centres undefined)	2.9µM*	-31%	-7%	121%	?	6.5µM*
CN(C)C(C(=O)NC1CCCCC1)c1ccc(Cl)cc1 (centres undefined)	?	-30%	-13%	-25%	-2%	-24%
C=CCNc1nc(N2CCCC2)nc2ccccc12	16µM*	7%	-24%	8%	-1%	16µM*
COC(=O)[C@@]12C[C@@H](CC(=O)NCc3cccc4ccccc34)C(=O)N(Cc3ccc4c(c3)OCO4)C1=CCC(C)(C)C2	13µM*	.	.	2%	.	?
O=C(CN1CCCc2nc(C3CC3)ncc2C1=O)NCc1cccs1	.	.	.	34%	.	.
COc1ccccc1N1CCN(C(=O)CSc2ncnc3scc(-c4ccccc4)c23)CC1	16µM*	39%	?	-10%	-3%	?
Cn1cnc(S(=O)(=O)N2CCC(N3C(=O)C4(CCCCC4)C3c3ccncc3)CC2)c1 (centres undefined)	.	.	.	9%	.	.
CC1CCCC(C)N1C(=O)c1cc(-c2ccc(Cl)c(Cl)c2)on1 (centres undefined)	?	?	?	3%	3%	18µM*
CC1CCN(C(=O)c2cnn(-c3cccc(Cl)c3)c2C2CCN(C(=O)OC(C)(C)C)CC2)CC1	?	.	.	-5%	.	21µM*
Cc1ccc(-c2cc(C(=O)N3CCCC3)no2)cc1	0%	11µM*	?	-10%	7.1µM*	3%
CN(Cc1ccc(C(N)=O)cc1)Cc1ccsc1	.	.	.	4%	.	.
COc1ccc(C(=O)NNC(=O)Cc2ccc(Cl)cc2)cc1	3%	17%	1%	1%	4%	12%
COC(=O)c1c(NC(=O)COc2ccc(Cl)cc2)sc2c1CC(C)(C)NC2(C)C	3.7µM*	4%	14%	-28%	?	2.9µM*
CC(C)NC(=O)N1CCCC1c1nc(CCOc2ccc(F)cc2)no1 (centres undefined)	.	.	.	46%	.	.
Cc1ccc(C(=O)N2C(=S)C(c3ccc(F)cc3)=NC23CCN(C)CC3)cc1	4.6µM*	75%	-16%	?	?	5.2µM*
CCCCCNC(=O)c1nc(-c2c(F)cccc2F)oc1-c1ccccc1	21µM*	.	.	2%	.	?
S=C(NCc1ccco1)Nc1cc(Cl)c(Cl)cc1Cl	?	?	-8%	?	?	?
Cc1cccc(Nc2nc(C)c(C(=O)N(C)C)s2)c1	.	.	.	11%	.	.
CC(=O)N1CCN(C(=O)N2CC3CC(C2)[C@H]2CCCC(=O)N2C3)CC1 (some centres undefined)	.	.	.	62%	.	.
CCOc1ccccc1C1CC(=O)Nc2cc3c(cc21)OCCO3 (centres undefined)	0.52µM*	14%	?	-14%	?	1µM*
N#Cc1cccnc1NCCNC(=O)c1cnc2ccccc2n1	.	.	.	-6%	.	.
Cc1ccc(-n2[nH]c(C)c(/C=N/Nc3ccc([N+](=O)[O-])cc3[N+](=O)[O-])c2=O)cc1C	21µM*	-4%[10 µM]	10µM*	-15%	?	?
CNC(=O)c1cc(Oc2ccc(NC(=O)Nc3ccc(Cl)c(C(F)(F)F)c3)cc2)ccn1	23µM*	?	?	11%	8.9µM*	21µM*
SMILES	DT40 TDP1 no CPT	RORgamma inh	ELG1 DNA repair	12-LOX inh	VP16 counter	DT40 TDP1 CPT
O=C(c1ccccc1OCC1CCCN(C(=O)c2n[nH]c3ccccc23)C1)N1CCOCC1 (centres undefined)	.	.	.	15%	.	.
CCOc1ccc(CNC(=O)c2ncoc2-c2ccc(C)s2)cc1OC	.	.	.	-26%	.	.
FC(F)(F)c1cccc(NC(=S)N2CCN(c3cccc(C(F)(F)F)c3)CC2)c1	15µM*	11µM*	15%	4%	-21%	?
COCCNC(=O)c1onc(CCl)c1C(=O)OC	?	-30%	6%	?	-7%	?
CC(=O)c1ccc(NC(=O)N(C)CCc2noc(-c3ccc(C(=O)N4CCCCC4)cc3)n2)cc1	.	.	.	-14%	.	.
OC(CN1CCNCC1)Cn1ccc2ccccc21 (centres undefined)	.	-9%	1%	.	-9%	.
Cc1cccc(C)c1-n1c(C)cc(/C=N/NC(N)=S)c1C	8.2µM*	0.89µM*	6%	0%	0.79µM*	7.3µM*
O=C(c1ccoc1)N1CCCN(C2CCC3(CCNCC3)CC2)CC1	.	.	.	16%	.	.
O=C(CSc1nnc(NC(=O)c2ccccc2)s1)NCc1ccco1	-14%	?	?	11%	?	-27%
CC1CCN(CCc2nc3cc(NC(=O)Nc4ccccc4)ccc3n2C)CC1	?	-3%[10 µM]	?	-21%	2%	21µM*
